# Screens (PubChem BioAssay)
# 3T3 cytotox = kills NIH 3T3 cells; hit rate 4.3% among 94,000; Potency, µM (highest dose often 96.7 µM), inactives show at the top dose activity change, negative = cytotoxicity, most hits filed as inhibitors; NIH 3T3 viability, CellTiter-Glo ATP luminescence, 48-72 h; further: on the % scale 0 is the no-effect control and ±100 the full control effect; nearly all actives have a fitted effect of over 55% in size
#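 Viability of NIH 3T3 cells after 48 or 72 hr compound treatment at 37 °C was assessed by CellTiter-Glo, with luminescence imaged following a 10 min room-temperature step.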
# HEK cytotox = HEK 293 cell cytotoxicity; HEK 293 viability, ATP luminescence (CellTiter-Glo), 48-72 h; Potency, µM (series often up to 115 µM), without a hit: at the top dose activity change, negative = cytotoxicity, usual class: inhibitors; hit rate 6.6% among 94,000; AID 1345083; further: on the % scale 0 is the no-effect control and ±100 the full control effect; nearly all actives have a fitted effect of over 60% in size
#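 Pintool-delivered compounds were incubated with HEK 293 cells (250 cells/well) at 37 degree Celsius for 48 or 72 hr. ATP-dependent luminescence (CellTiter-Glo) then reported remaining viable cells.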
# hNpr1 antagonist = human Npr1 receptor antagonism. P16066. HEK293 hNpr1 GloSensor cGMP, ANP-stimulated luminescence. Potency, µM (highest dose often 46.3 µM), for inactives: at the highest dose activity change, negative = inhibition, most hits filed as inhibitors. hit rate 1.6% among 76,000. AID 1347048; calls by dose curve; further: on the % scale 0 is the no-effect control and ±100 the full control effect; nearly all actives have a fitted effect of over 60% in size
#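 Compound pre-incubated 30 min at room temperature on GloSensor-loaded HEK293 cells stably carrying hNpr1 and the pGS-40F cGMP biosensor. Stimulation uses hNppA at 0.1 nM final; luminescence is taken at baseline and 20 min post-agonist.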
# FLuc inh-1 = Photinus pyralis luciferase inhibition. hit rate 2.5% among 76,000. Potency, µM (top dose mostly 115 µM), hits mostly inhibitors. purified P. pyralis luciferase, luminescence, biochemical; further: on the % scale 0 is the no-effect control and ±100 the full control effect; nearly all actives have a fitted effect of over 65% in size
#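 Luminescence read by CCD imager after adding enzyme (10nM final) to wells holding compound, titrated in qHTS. Substrates 10uM each D-luciferin and ATP; buffer 50mM Tris acetate pH 7.5, 10mM Mg acetate, Tween-20, BSA.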
# FLuc SDR -ATP = binders stabilizing firefly luciferase, without ATP; shares compounds with FLuc inh-1; Purified FLuc-C-HiBiT, Nano-Glo HiBiT luminescence, no ATP; Potency, µM (titrated, usually from 32.7 µM), without a hit: at the highest dose activation (signal gain), actives largely listed as activators; hit rate 7.8% among 1,300; AID 1963318; further: nearly all actives have a fitted effect of over 55% in size
# FLuc SDR ATP = stabilizes firefly luciferase with ATP present | hit rate 8.7% among 1,300 | purified FLuc-C-HiBiT + ATP, HiBiT complementation luminescence | shares compounds with FLuc inh-1 | Potency, µM (titrated, usually from 32.7 µM), for the others: at the highest dose activation (gain of signal), actives largely listed as activators;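 further: signal reports ligand binding via conformational change of the enzyme rather than luciferase catalysis; % of control where 0% means no effect; nearly all actives have a fitted effect of over 55% in size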
# FLuc inh-2 = blocks firefly luciferase enzymatic activity | Potency, µM (top dose mostly 32.7 µM), for the others: at the highest dose activity change, negative = inhibition, hits mostly inhibitors | shares compounds with FLuc inh-1 | purified FLuc-C-HiBiT enzyme, luciferin luminescence | hit rate 42% among 1,300; further: on the % scale 0 is the no-effect control and ±100 the full control effect; nearly all actives have a fitted effect of over 70% in size
# * = called active by the depositor; i = inactive; ? = inconclusive; / = no result given; [ ] = another dose, or the depositor's remark. Rows were chosen to be rich in hits. Some 11% of all compounds tested hit in one or more screens of this group. Unless noted, the call rests on the fitted dose curve; in most records, active means well fitted curve in the direction sought with a large enough effect; inconclusive means small, poorly fitted or top-dose-only effect, or another doubt; inactive means no such curve, though single readings can be large; an effect the other way counts as inactive or inconclusive. Potency means the concentration at half of the fitted maximal effect.
SMILES,3T3 cytotox,HEK cytotox,hNpr1 antagonist,FLuc inh-1,FLuc SDR -ATP,FLuc SDR ATP,FLuc inh-2
O=C(NC1CCN(c2ccc3nnc(C4CC4)n3n2)C1)c1ccc(F)cc1 (stereo not drawn),-22%,-1%,/,/,/,/,/
O=C(Nc1nc2c(F)cc(F)cc2s1)c1ccc2c(c1)OCCO2,/,/,/,/,17%,15%,1.8µM*
O=C(O)c1ccc(-c2noc(-c3ccc(F)cc3)n2)cc1,/,/,/,/,?,0.56µM*,0.44µM*
O=C(Nc1cnc(-c2ccccc2)nc1)C1CCCC1,-22%,?,10µM*,1µM*,?,?,2.5µM*
C#CCNC(=O)c1nc2sccn2c1-c1cccc(OC)c1,-20%[138 µM],-19%[172 µM],/,/,/,/,/
CC(C)n1cc(-c2cc(C(=O)N3CCC(C)(C)C3)c3ccc(F)cc3n2)cn1,?,?,-13%,5µM*,?,?,5µM*
COc1cccc(-c2noc(COc3ccccc3Cl)n2)c1,/,/,/,/,14%,13%,?
COc1ccc2nc(-c3ccc(N4CCN(C(=O)OC(C)(C)C)CC4)cc3)sc2c1,/,/,/,/,16%,9%,?
O=C(Nc1ccc(Cl)cc1)c1ccc(Cn2ccn3nc4c(c3c2=O)CCCC4)cc1,-9%,?,-3%,i,/,/,/
COc1ccc(-c2ccc(C(=O)N3CCN([S+](=O)([O-])c4ccccc4)CC3)cc2)nn1,-23%,?,/,/,/,/,/
Cc1ccc(CNC(=O)N2CCCC(c3noc(COc4ccccc4)n3)C2)cc1 (stereo not drawn),?,?,-9%,i,/,/,/
CCOc1ccc(C(=O)Nc2cc(-c3nc4cc(OC)ccc4o3)ccc2C)cc1[N+](=O)[O-],/,/,/,/,27%,18%,?
CC(C)c1ccc(C(=O)Nc2cccc3cccnc23)cc1,/,/,/,/,18%,12%,?
O=C(c1ccc2oc(-c3cccc(F)c3)nc2c1)N1CCCCC1CCO (stereo not drawn),?,?,-21%,14µM*,18%,16%,?
Fc1cc(F)cc(Cc2nc3nccc(-c4ccsc4)n3n2)c1,?,?,-3%,i,/,/,/
COc1cccc(S(=O)(=O)N2CCC3(CC2)C(OC)C(=O)N3c2cccc(F)c2)c1 (stereo not drawn),?,?,-11%,i,/,/,/
COC(=O)CNC(=O)c1cn2cc(-c3ccc(C)cc3)sc2n1,-19%[138 µM],?,/,/,/,/,/
O=C(NCc1ccncc1)c1nc2c(o1)CCN(Cc1ccccc1)CC2,-26%[138 µM],?,-24%[70.6 µM],i,/,/,/
Cc1ccc(NC(=O)C2CCN(C(=O)c3ncn4c3COC(c3ccccc3)C4)CC2)cc1C (stereo not drawn),i,5%,6%,4µM*,14%,?,?
CC(=O)c1cccc(-c2nc3ccccc3s2)c1,/,/,/,/,?,?,9.9µM*
CCNC(=O)C1C(c2cccc(NC(=O)c3ccc(C)cc3)c2)OC(=O)N1Cc1ccc(F)cc1 (stereo not drawn),?,?,11µM*,2.2µM*,17%,1.6µM*,1.8µM*
Cc1cc(C)cc(Nc2nc(-c3ccccc3F)no2)c1,45µM*,40µM*,?,1.6µM*,16%,14%,6.2µM*
O=C(Nc1ccccc1F)c1ccc(-c2ccccc2)s1,/,/,/,/,21%,?,?
COc1ccc(-c2noc(Nc3ccc4c(c3)OCCO4)n2)cc1,1%,-4%,?,0.89µM*,?,?,1.6µM*
COc1cccc(-c2nc3cc(NC(=O)c4ccc(F)c(C#N)c4)ccc3s2)c1,/,/,/,/,15%,12%,-7%
SMILES,3T3 cytotox,HEK cytotox,hNpr1 antagonist,FLuc inh-1,FLuc SDR -ATP,FLuc SDR ATP,FLuc inh-2
Cc1cn2nc(C(=O)Nc3ccc4c(c3)OCCO4)cc2c(N(C)Cc2ccccc2)n1,?,-24%,-1%,10µM*,24%,20%,?
CCOCC1(C)COc2ccc(C(=O)Nc3ccc(Cl)cc3)cc2N1 (stereo not drawn),45µM*,40µM*,32µM*,11µM*,17%[49.3 µM],11%[49.3 µM],?
COCCN1C[C@@H]2[C@H](c3ccccc31)[C@@H](CO)[C@@H](c1ccccc1)N2C(=O)COC(C)=O,?,-24%,/,/,/,/,/
O=C1NC(C(=O)N2CCN(c3ccccn3)CC2)Cn2cccc21 (stereo not drawn),-23%,-10%,/,/,/,/,/
O=C(O)c1cccc(-c2noc(-c3ccccc3C(F)(F)F)n2)c1,/,/,/,/,25%,0.12µM*,0.062µM*
Fc1ccc(NCc2ccccc2-c2nnc(-c3ccccc3Cl)o2)cc1Cl,/,/,/,/,17%,9%,?
CN(C1CCc2ccccc2C1)[S+](=O)([O-])c1cccs1 (stereo not drawn),?,?,3%[70.6 µM],i,12%[49.3 µM],6%[49.3 µM],-9%[49.3 µM]
COc1ccc(C(=O)NC2CCN(c3cc(-c4ccc(F)cc4)[nH]n3)C2)cc1 (stereo not drawn),?,?,-13%,i,/,/,/
Cc1cc(=O)n(CC(=O)N[C@@H]2CCOC[C@H]2Oc2ccccn2)nc1C,i,i,1%,i,/,/,/
CCC(=O)N1CCc2ccc(C(=O)NC3CCCCC3)cc21,-15%,-20%,?,2.2µM*,?,?,?
COc1ccc(C(=O)Nc2ccc(-c3nc4ccccc4s3)c(Cl)c2)cc1Cl,/,/,/,/,14%,11%,-12%
O=C1NCCCCCCN(C(=O)Nc2ccc3c(c2)OCCO3)[C@H]2CCCC[C@@H]12,-12%,0%,?,4.5µM*,27%,?,8.8µM*
COc1cccc(C(=O)N2CCCN(c3ccnc4ccnn34)CC2)c1,-22%,-16%,/,/,/,/,/
Nc1nccc(-c2c(-c3ccc(F)cc3)ncn2C2CCNCC2)n1,/,/,/,/,15%,8%,3%
Cn1cc(C(=O)N2CCC(N(Cc3ccccc3)C3CCOCC3)CC2)cn1,-11%,9%,-1%,i,/,/,/
O=C(NCC1CCCN(C(=O)N2CCCC2)C1)c1ccc(-c2ccccc2)cc1 (stereo not drawn),?,?,-2%,7.9µM*,19%,11%,?
CC(=O)NC1(C)CCN(Cc2cccc(-c3ccc4c(ccn4C)c3)c2)C1 (stereo not drawn),79µM*,89µM*,?,14µM*,15%[49.3 µM],?,10µM*
